# Hits are enriched below; roughly 3.9% of the tested compounds scored in any of these assays.
# VDR inhibitor – Inhibitors of the vitamin D receptor (VDR): qHTS; 400,000 compounds, 0.93% hits; Vitamin D3 receptor (Homo sapiens), P11473; VDR-SRC2-3 peptide fluorescence polarization, 2 h; Potency, µM, for the others: max response, negative = inhibition, actives largely listed as inhibitors; further: on the % scale 0 is the no-effect control and ±100 the full control effect
#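 Fluorescence polarization assay measuring small-molecule disruption of VDR binding to the coregulator peptide SRC2-3. Compounds were pin-transferred (23 nl) into the reagent mix and incubated 2 h at room temperature before reading.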
# BRCA1 expr act – qHTS Assay to Identify Small Molecule Activators of BRCA1 Expression; Potency, µM (series often up to 46.1 µM), without a hit: at the top dose activation, actives largely listed as activators; AID 624202, 2012; MCF7-BRCA1-FFLuc reporter, luminescence, 48 h; response scale: scaled: vehicle 0%, 10 µM genistein 100%; 380,000 compounds, 1.1% hits; further: nearly all actives have a fitted effect of over 80% in size
#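 Reporter cells (MCF7, BRCA1 promoter-firefly luciferase) received library compounds across a concentration series for 48 h. End-point luminescence was measured and concentration-effect curves derived after normalization.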
# PLK1 PBD block – qHTS for Inhibitors of PLK1-PDB (polo-like kinase 1 - polo-box domain): Primary Screen. 360,000 compounds, 2.8% hits. AID 720504, 2013. Plk1 PBD binding of FITC phosphopeptide, fluorescence polarization. Serine/threonine-protein kinase PLK1 (Homo sapiens), P53350. Potency, µM, inactives show max response, negative = inhibition, hits mostly inhibitors; further: series mostly up to about 57 µM; on the % scale 0 is the no-effect control and ±100 the full control effect; nearly all actives have a fitted effect of over 65% in size
# Target sequence (P53350 whole entry, looked up, the tested form may be a part): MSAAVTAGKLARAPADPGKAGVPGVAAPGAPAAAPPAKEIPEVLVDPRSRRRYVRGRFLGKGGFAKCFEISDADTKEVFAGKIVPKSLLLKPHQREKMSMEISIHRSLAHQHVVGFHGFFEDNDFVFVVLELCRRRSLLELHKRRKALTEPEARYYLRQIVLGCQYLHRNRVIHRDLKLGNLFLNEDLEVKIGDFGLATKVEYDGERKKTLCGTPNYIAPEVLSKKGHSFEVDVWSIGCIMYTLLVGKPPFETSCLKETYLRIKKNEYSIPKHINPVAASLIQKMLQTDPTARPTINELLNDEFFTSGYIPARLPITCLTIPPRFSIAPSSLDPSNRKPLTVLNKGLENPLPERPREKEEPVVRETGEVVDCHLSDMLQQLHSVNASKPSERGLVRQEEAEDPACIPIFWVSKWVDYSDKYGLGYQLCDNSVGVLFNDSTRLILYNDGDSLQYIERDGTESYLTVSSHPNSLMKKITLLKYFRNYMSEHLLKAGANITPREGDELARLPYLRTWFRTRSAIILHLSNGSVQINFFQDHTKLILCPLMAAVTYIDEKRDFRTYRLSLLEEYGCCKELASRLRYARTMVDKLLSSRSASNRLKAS
# Tb PFK inh – qHTS Assay to Find Inhibitors of T. brucei phosphofructokinase. Potency, µM (doses to about 57.5 µM), for the others: top-dose activity, negative = inhibition, actives largely listed as inhibitors. T. brucei PFK, ADP-Glo luminescence. 330,000 compounds, 0.17% hits. ATP-dependent 6-phosphofructokinase (Trypanosoma brucei brucei), O15648;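 further: 0% = uninhibited 1x PFK enzyme wells and -100% = no-enzyme wells; nearly all actives have a fitted effect of over 60% in size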
#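 In TEA buffer at pH 8.0 with 5 mM MgCl2, enzyme (1.25 nM) converted F6P (0.5 mM) and ATP (0.1 mM) for 45 min at room temperature. ADP product was read by luciferase luminescence.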
# The depositor's hits bear a star; ? = inconclusive; . = not tested or not shown; ! = not active in a repeat; [ ] = another dose, or the depositor's remark. The call rests on the fitted dose curve; in most records, active means well fitted curve in the direction sought with a large enough effect; inconclusive means small, poorly fitted or top-dose-only effect, or another doubt; inactive means no such curve, though single readings can be large; an effect the other way counts as inactive or inconclusive. Potency means the concentration at half of the fitted maximal effect.
SMILES,VDR inhibitor,BRCA1 expr act,PLK1 PBD block,Tb PFK inh
CC(=O)c1cccc(NC(=O)c2cnn3ccccc23)c1,-8%,3.5µM*,-9%,-8%
CC(C)c1ccc(N2C(=O)CC(Sc3ncn[nH]3)C2=O)cc1 (centres undefined),19%,-16%,27µM*,1%
O=C(N/N=C\c1ccc2c(c1)OCO2)c1ccco1,2%,3.2µM*,-3%,-2%
Cc1ccc(C)c(N2CCN(c3cnn(-c4nc5ccccc5s4)c(=O)c3Cl)CC2)c1,-28%,?,-1%,-4%
O=S(=O)(CCN(CCS(=O)(=O)C(F)(F)F)CC1CCCO1)C(F)(F)F (centres undefined),?,0%,27µM*,0%
CC(=NNC(=S)N1CCCC1)c1ccccn1,.,-55%,24µM*,.
CCOc1ccc(C(=O)Nc2ccc3nc(SCC(=O)N4CCOCC4)sc3c2)cc1,10%,.,.,.
CCOC(=O)N1CCC(NC(=O)CS(=O)(=O)Cc2nc(-c3ccccc3C)oc2C)CC1,21%,-25%,-2%,-1%
CC(=O)Cc1nsc(Nc2ccc(F)cc2)n1,-10%,?,-3%,-2%
CN(C)c1ccc(-c2nc(-n3ccnc3)c3ccccc3n2)cc1,25µM*,.,.,.
CN(Cc1ccccc1)c1ncnc2ccc(Br)cc12,-17%,-34%,2.7µM*,-2%
CCOc1cc(/C=C(\C#N)C(=O)Nc2cccc(C(=O)O)c2)cc(Br)c1OC(=O)c1ccc(OC)cc1,25µM*,-18%,9.5µM*,-5%
COCCNS(=O)(=O)c1ccc2c(c1)Cc1cc(S(=O)(=O)NCCOC)ccc1-2,?,-3%,19µM*,0%
O=C(Cc1ccc(Cl)cc1)NN1C(=O)c2ccccc2C1=O,-17%,-12%,27µM*,-9%
CCN(CC)C(=O)c1sc(NC(=O)C(C)Sc2nc(-c3ccccc3)cc(C(F)(F)F)n2)c(C(=O)OC)c1C (centres undefined),35µM*,.,.,.
CCOc1ccc(CNc2ccc(N3CCN(Cc4ccccc4)CC3)cc2)cc1,1%,-16%,-13%,-2%
COc1ccc(/C=N/NC(=O)c2nonc2N)cc1OC,-13%,-17%,-2%,2%
CC(Sc1cccc[n+]1[O-])C(=O)NC1CCCCC1C (centres undefined),-17%,14%,24µM*,-5%
CC(C)NC(=O)c1ccccc1NC(=O)C1COc2ccccc2O1 (centres undefined),?,-25%,27µM*,0%
COc1ccc(CCNC(=O)c2cc(-c3ccccc3O)n[nH]2)cc1OC,-1%,-3%[1.84 µM],-2%,-2%
CCN(CC)C(=O)C1=C(C)N(CCCN2CCCC2=O)C(=O)C(CC(=O)NC2CCCC2)C1 (centres undefined),.,5%,-3%,.
CC1=NN(C(N)=S)C(=O)C1N=Nc1c(C)cc(C)cc1C (centres undefined),-14%,12%,-19%,-4%
O=C(CCNC(=O)c1ccc(Br)cc1)NCc1cccnc1,9%,-2%,-1%,-10%
O=C(NCc1cccs1)c1cc(-c2cccc(Cl)c2)on1,5%,57%,0%,-2%
O=C(CN1C=NS(=O)(=O)c2ccccc21)Nc1ccc(Br)cc1,17%,.,.,.
SMILES,VDR inhibitor,BRCA1 expr act,PLK1 PBD block,Tb PFK inh
Cc1cccc(C)c1NC(=O)CSc1nnc(-c2ccco2)c(-c2ccco2)n1,?,-30%,19µM*,?
CCOc1ccc(OC(=O)c2c(-c3ccccc3Cl)noc2C)cc1,-1%,.,.,.
CC(C)(C)C(=O)Nc1cccc(C(=O)c2cccc(NC(=O)C(C)(C)C)c2)c1,-28%,-9%,24µM*,0%
Clc1ccc(-c2ccc(CNCC3CCCO3)o2)cc1 (centres undefined),4%,10µM*,0%,1%
CCOC(=O)c1ccc(N/C(=N\S(=O)(=O)c2ccccc2C)c2ccccc2)cc1,15%,-14%,-7%,4%
CCOc1ccc(-c2nnc3sc(COc4ccccc4)nn23)cc1,3%,-5%,-3%,4%
Fc1ccc(Cc2cn3cc(-c4ccc(Cl)cc4)nc3s2)cc1,9%,0.89µM*,.,.
COc1cc2c3nnc(-c4ccccc4)c-3cn(Cc3ccccc3F)c2cc1OC,11%,1%,21µM*,-4%
O=C(Nc1nnc(Cc2ccccc2)s1)c1ccco1,-4%,13µM*,-2%,4%
Cc1cccc(NC(=O)COc2ccc(Br)cc2/C=N/O)c1,-2%,4.5µM*,-9%,0%
COC(=O)C(N)Cc1ccc(O)cc1 (centres undefined),10%,6%,3%,1%
Cc1ccc(Nc2nc3ccccc3s2)cc1,-6%,-18%,-6%,-1%
CCCc1ccc2oc(C(=O)N(C)Cc3cnccn3)c(C)c2c1,5%,83%,-4%,-1%
Cc1ccc(N/N=C(\C#N)C(N)=S)c(C)c1,50µM*,0%,19µM*,-7%
O=C(COc1ccccc1Cl)Nc1nc2c(s1)CCCC2,7%,.,.,.
COc1ccc(OC)c(NC(=O)CSc2nnc(C3CCCCC3)o2)c1,0%,-11%,24µM*,5%
O=C(COC(=O)c1c[nH]c2ccccc12)NC1CCCC1,6%,7%,-10%,0%
O=C(NNc1ccccc1[N+](=O)[O-])Nc1cccc(Cl)c1,79µM*,-20%,21µM*,?
COc1cc(NC(=O)c2cc(C3CC3)nc3c2c(C)nn3-c2ccc(C)cc2)cc(OC)c1,4%,.,.,.
Cc1ccc(S(=O)(=O)n2nc(-c3ccco3)nc2SCc2ccccc2)cc1,-5%,11µM*,-2%,-2%
Cc1occc1-c1nnc(SCC(=O)Nc2nc(C(C)(C)C)cs2)o1,6%,36%,-1%,-6%
O=C(Nc1nnc(C2CCCO2)s1)c1ccc(Br)cc1 (centres undefined),12%,11µM*,-10%,1%
O=c1oc2c(O)c(O)cc3c(=O)oc4c(O)c(O)cc1c4c23,40µM*!,1%,8.4µM*,?
O=C(NCSc1ccccc1)c1ccccc1,-7%,?,24µM*,0%
CCOc1ccc(-c2cc(-c3nc(-c4cc(OC)c(OC)c(OC)c4)no3)[nH]n2)cc1Cl,15%,.,.,.
SMILES,VDR inhibitor,BRCA1 expr act,PLK1 PBD block,Tb PFK inh
COc1cc(NC(=O)CCc2nnc3ccc(N4CCN(c5cccc(OC)c5)CC4)nn23)cc(OC)c1,-7%,-13%,4%,2%
CC1CCN(c2nc3c(c(=O)[nH]c(=O)n3C)n2Cc2ccccc2)CC1,-23%,0%,-8%,3%
O=C(NCCCc1ccccc1)c1cccs1,-12%,76%,-2%,1%
COc1cccc2[nH]c(=O)c(-c3ccccc3)cc12,3%,3.2µM*,-1%,-4%
CCOCCCn1c(=N)c(C(=O)NC(C)c2ccccc2)cc2c(=O)n3cccc(C)c3nc21 (centres undefined),3%,-1%,.,.
CC(=O)N1CCCc2cc(S(=O)(=O)N3CCC(C(=O)NCc4ccccc4Cl)CC3)ccc21,10%,.,.,.
Cc1cc(F)ccc1NC(=O)Nc1ccc2c(c1)OCO2,3%,26%,2%,-16%
Cc1ccc(Cl)cc1N1CCN(C(=O)Cc2c(C(=O)O)c(C)cn2C)CC1,-1%,.,.,.
O=S(=O)(c1ccc(C2CCCCC2)cc1)N1CCN(c2cc(Cl)ccc2Cl)CC1,-23%,12%,.,.
Cc1ccccc1CNC(=O)Nc1ccc(Cl)cc1,-3%,7.1µM*,0%,4%

# Screening data: PubChem, National Center for Advancing Translational Sciences (NCATS)
